In PubChem BioAssay AID1159580 (chemical genetic matrix, 2015):
Several values for one entry are separate records, joined by “and”; a condition that tells them apart may be missing. Equal values may be shown once. Among all 5,500 compounds or so, about 2,000 (36%) were called active. Inconclusive results (about 18%) are left out. Rule as the data show it: active = normalized growth mostly below about 0.91 (no sharp cut-off); inconclusive = no clear call, values can overlap the other calls; inactive = mostly above about 0.92. The list shows a part of the results.

Test: chemical genetic growth profiling, strain panel (AID 1159580);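 also: tested at 20 µM; growth read once vehicle control cultures reached saturation at 30 °C; 1 = growth at the plate median or of vehicle wells; lower values mean less growth of the strain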
Details: S. cerevisiae deletion strains, growth OD

Measured: normalized growth

C[C@@H]1CC2C3C[C@H](F)C4=CC(=O)C=C[C@]4(C)[C@@]3(F)[C@@H](O)C[C@]2(C)[C@@]1(O)C(=O)COC(=O)C(C)(C)C (some centres not stated)
inactive: locus YAL021C, strain ccr4, active compounds read low 0.995 | locus YAL026C, strain drs2, active compounds read low 1 | locus YAL030W, strain snc1, active compounds read low 0.98 | locus YBL061C, strain skt5, active compounds read low 0.994 | locus YBR009C, strain hhf1, active compounds read low 0.972 | locus YBR021W, strain FUR4, active compounds read low 1.01 | locus YBR023C, strain chs3, active compounds read low 0.983 | locus YBR171W, strain sec66, active compounds read low 0.998 | locus YBR229C, strain ROT2, active compounds read low 1 | locus YBR231C, strain swc5, active compounds read low 0.98 | locus YBR279W, strain paf1, active compounds read low 0.986 | locus YCL011C, strain gbp2, active compounds read low 1.01 | locus YCL016C, strain dcc1, active compounds read low 0.995 | locus YCL029C, strain bik1, active compounds read low 0.992 | locus YCL069W, strain vba3, active compounds read low 1 | locus YCR088W, strain abp1, active compounds read low 1.01 | locus YDL005C, strain med2, active compounds read low 1 | locus YDL035C, strain GPR1, active compounds read low 0.982 | locus YDL040C, strain nat1, active compounds read low 0.985 | locus YDL074C, strain BRE1, active compounds read low 1 | locus YDL101C, strain DUN1, active compounds read low 1.01 | locus YDL134C, strain PPH21, active compounds read low 0.98 | locus YDL185W, strain tfp1, active compounds read low 1 | locus YDL192W, strain arf1, active compounds read low 1.01 | locus YDR001C, strain nth1, active compounds read low 0.998 | locus YDR069C, strain doa4, active compounds read low 0.991 | locus YDR101C, strain arx1, active compounds read low 0.97 | locus YDR137W, strain rgp1, active compounds read low 1 | locus YDR150W, strain NUM1, active compounds read low 0.999 | locus YDR159W, strain sac3, active compounds read low 0.991 | locus YDR162C, strain NBP2, active compounds read low 0.987 | locus YDR195W, strain ref2 0.911 | locus YDR297W, strain sur2, active compounds read low 0.993 | locus YDR318W, strain mcm21, active compounds read low 1.01 | locus YDR334W, strain swr1, active compounds read low 1 | locus YDR335W, strain msn5, active compounds read low 0.995 | locus YDR388W, active compounds read low 1.01 | locus YDR392W, strain spt3, active compounds read low 1 | locus YDR502C, strain sam2, active compounds read low 1 | locus YEL003W, strain gim4, active compounds read low 1 | locus YEL037C, strain rad23, active compounds read low 0.994 | locus YEL061C, strain CIN8 (second series), active compounds read low 1.01 | locus YEL061C, strain CIN8, active compounds read low 1 | locus YER015W, strain faa2, active compounds read low 0.996 | locus YER016W, strain bim1, active compounds read low 0.99 | locus YER110C, active compounds read low 1.02 | locus YER111C, strain swi4, active compounds read low 0.999 | locus YER155C, strain BEM2 (second series), active compounds read low 0.991 | locus YER155C, strain BEM2, active compounds read low 1.01 | locus YER167W, strain BCK2, active compounds read low 0.997 | locus YFR010W, strain ubp6, active compounds read low 0.997 | locus YGL078C, strain dbp3, active compounds read low 1.01 | locus YGL086W, strain mad1, active compounds read low 0.983 | locus YGL167C, strain pmr1, active compounds read low 0.989 | locus YGL173C, strain kem1, active compounds read low 0.994 | locus YGL227W, strain vid30, active compounds read low 1.01 | locus YGL240W, strain doc1, active compounds read low 0.971 | locus YGL248W, strain PDE1, active compounds read low 1.01 | locus YGL253W, strain hxk2, active compounds read low 1.01 | locus YGR135W, strain pre9, active compounds read low 1.05 | locus YGR252W, strain gcn5, active compounds read low 1.06 | locus YHR013C, strain ard1, active compounds read low 0.965 | locus YHR027C, strain rpn1, active compounds read low 0.998 | locus YHR030C, strain SLT2, active compounds read low 1 and 0.992 | locus YHR079C, strain IRE1 (second series), active compounds read low 1 | locus YHR079C, strain IRE1, active compounds read low 0.972 | locus YHR094C, strain hxt1, active compounds read low 1.01 | locus YHR129C, strain ARP1, active compounds read low 1.01 | locus YHR142W, strain chs7, active compounds read low 1.01 | locus YHR200W, strain rpn10, active compounds read low 1 | locus YIL066C, strain RNR3, active compounds read low 0.997 | locus YIL073C, strain SPO22, active compounds read low 0.995 | locus YIL125W, strain kgd1, active compounds read low 1 | locus YIR030C, strain dcg1, active compounds read low 1 | locus YJL092W, strain hpr5, active compounds read low 1 | locus YJL095W, strain BCK1 (second series), active compounds read low 0.989 | locus YJL095W, strain BCK1, active compounds read low 1.03 and 0.963 | locus YJL115W, strain asf1, active compounds read low 0.993 | locus YJL129C, strain trk1, active compounds read low 1 | locus YJL134W, strain LCB3, active compounds read low 1 | locus YJL154C, strain vps35, active compounds read low 0.997 | locus YJL164C, strain tpk1, active compounds read low 0.989 | locus YJL166W, strain qcr8, active compounds read low 0.966 | locus YJL168C, strain set2, active compounds read low 1.01 | locus YJL187C, strain SWE1 (second series), active compounds read low 1 | locus YJR043C, strain POL32, active compounds read low 0.983 | locus YJR066W, strain TOR1, active compounds read low 0.944
